Results reported in PubChem BioAssay (NCATS).
Inconclusive results are not listed. Active and inactive are the calls of the source. Calls follow the shape of the dose curve; as a rule, active = well fitted cell-killing curve with a large enough effect; inconclusive = small, poorly fitted or top-dose-only effect, or effect the other way; inactive = flat fitted curve, though single readings scatter.

Assays:
Assay in all cases: Primary qHTS to identify gynecologic anti-cancer compounds using libraries of approved drugs and bioactive compounds (AID 1345084); also: nearly all actives have a fitted effect of over 55% in size
[1] = system: C33A; conditions: Gynecologic cancer cell panel viability, ATPlite luminescence, 48 h; series mostly up to 57.5 µM
Summary of the method: (§1)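 48 h compound exposure at 37 C, 5% CO2; five-point qHTS. ATPlite luminescence readout of cell ATP.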

[2] = system: CAOV3; conditions: Gynecologic cancer cell panel viability, ATPlite luminescence, 48 h; series mostly up to 57.5 µM
Summary of the method: as §1

[3] = system: CASKI; conditions: Gynecologic cancer cell panel viability, ATPlite luminescence, 48 h; series mostly up to 57.5 µM
Summary of the method: as §1

[4] = system: Es-2; conditions: Gynecologic cancer cell panel viability, ATPlite luminescence, 48 h; series mostly up to 57.5 µM
Summary of the method: as §1

[5] = system: HeLa; conditions: Gynecologic cancer cell panel viability, ATPlite luminescence, 48 h; series mostly up to 57.5 µM
Summary of the method: as §1

[6] = system: Hek293T; conditions: Gynecologic cancer cell panel viability, ATPlite luminescence, 48 h, control line for the selectivity index; series mostly up to 57.5 µM
Summary of the method: as §1

[7] = system: JEG-3; conditions: Gynecologic cancer cell panel viability, ATPlite luminescence, 48 h; series mostly up to 57.5 µM
Summary of the method: as §1

[8] = system: OV90; conditions: Gynecologic cancer cell panel viability, ATPlite luminescence, 48 h; series mostly up to 57.5 µM
Summary of the method: as §1

[9] = system: PA-1; conditions: Gynecologic cancer cell panel viability, ATPlite luminescence, 48 h; series mostly up to 57.5 µM
Summary of the method: as §1

[10] = system: SKOV3; conditions: Gynecologic cancer cell panel viability, ATPlite luminescence, 48 h; series mostly up to 57.5 µM
Summary of the method: as §1

[11] = system: Tov-21-G; conditions: Gynecologic cancer cell panel viability, ATPlite luminescence, 48 h; series mostly up to 57.5 µM
Summary of the method: as §1

[12] = system: Tov112D; conditions: Gynecologic cancer cell panel viability, ATPlite luminescence, 48 h; series mostly up to 57.5 µM
Summary of the method: as §1
% is scaled to controls: 0 for no effect and ±100 for the full control effect.

O=C(Nc1cc(C(F)(F)F)ccc1N1CCCCC1)c1ccncc1
inactive: Potency [1] | Potency [2] | Potency [3] | Potency [4] | Potency [5] | Potency [6] | Potency [7] | Potency [8] | Potency [9] | Potency [10] | Potency [11] | Potency [12]

C/C=C(/C)C(=O)OC1C=C2C3C(C)C(C)C(OC(=O)C(C)C(C)O)CC3(C)CCC2(C)C2(C)CC(OC(C)=O)C3C(C)(C)C(O)C(=O)CC3(C)C12 (stereo not given)
inactive: Potency [1] | Potency [2] | Potency [3] | Potency [4] | Potency [5] | Potency [6] | Potency [7] | Potency [8] | Potency [9] | Potency [10] | Potency [11] | Potency [12]

O=C(NC1CCC1)c1ccc(C#Cc2cccc(F)c2)nc1
inactive: Potency [1] | Potency [2] | Potency [3] | Potency [4] | Potency [5] | Potency [6] | Potency [7] | Potency [8] | Potency [9] | Potency [10] | Potency [11] | Potency [12]

CC1=C(C(=O)Nc2cc(Cl)ccc2Cl)C(c2ccco2)C2=C(CCCC2=O)N1 (stereo not given)
inactive: Potency [1] | Potency [2] | Potency [3] | Potency [4] | Potency [5] | Potency [6] | Potency [7] | Potency [8] | Potency [9] | Potency [10] | Potency [11] | Potency [12]

O=C1Nc2ccccc2-c2nc3ccccc3c(=O)n2-c2c(O)cccc21
inactive: Potency [1] | Potency [2] | Potency [3] | Potency [4] | Potency [5] | Potency [6] | Potency [7] | Potency [8] | Potency [9] | Potency [10] | Potency [11] | Potency [12]

CCC(C)C(=O)Oc1cc(C)ccc1C1(COC(=O)C(C)C)CO1 (stereo not given)
inactive: Potency [1] | Potency [2] | Potency [3] | Potency [4] | Potency [5] | Potency [6] | Potency [7] | Potency [8] | Potency [9] | Potency [10] | Potency [11] | Potency [12]

CC(=O)O[C@@H]1[C@@H](O)[C@H](O[C@@H]2[C@@H](O)[C@@H](O)[C@H](O[C@H]3[C@H](O[C@H]4[C@H](O[C@H]5CC[C@@]6(C)C(CC[C@]7(C)C6CC=C6[C@@H]8CC(C)(C)CC[C@]8(C(=O)O)CC[C@]67C)[C@]5(C)CO)O[C@H](CO)[C@@H](O)[C@@H]4O)OC[C@@H](O)[C@@H]3O)O[C@H]2C)OC[C@H]1O (stereo not given in full)
inactive: activity change, negative = cytotoxicity [1] -4.66% [at 11.6 µM] | activity change, negative = cytotoxicity [2] 10.9% [at 11.6 µM] | activity change, negative = cytotoxicity [3] 17% [at 11.6 µM] | activity change, negative = cytotoxicity [4] -1.31% [at 11.6 µM] | activity change, negative = cytotoxicity [5] 2.05% [at 11.6 µM] | activity change, negative = cytotoxicity [6] 1.05% [at 11.6 µM] | activity change, negative = cytotoxicity [7] 13.7% [at 11.6 µM] | activity change, negative = cytotoxicity [8] 10.1% [at 11.6 µM] | activity change, negative = cytotoxicity [9] -1.55% [at 11.6 µM] | activity change, negative = cytotoxicity [10] 10.7% [at 11.6 µM] | activity change, negative = cytotoxicity [11] -11% [at 11.6 µM] | activity change, negative = cytotoxicity [12] -6.37% [at 11.6 µM]

CC(C)=CCC[C@](C)(O[C@@H]1O[C@H](CO[C@@H]2OC[C@@H](O)[C@H](O)[C@H]2O)[C@@H](O)[C@H](O)[C@H]1O)[C@H]1CC[C@]2(C)[C@@H]1[C@H](O)C[C@@H]1[C@@]3(C)CC[C@H](O[C@@H]4O[C@H](CO)[C@@H](O)[C@H](O)[C@H]4O)C(C)(C)[C@@H]3CC[C@]12C
inactive: Potency [1] | Potency [2] | Potency [3] | Potency [4] | Potency [5] | Potency [6] | Potency [7] | Potency [8] | Potency [9] | Potency [10] | Potency [11] | Potency [12]

CC1=CC2/C=C(\C)CCC3OC(C)(C)OC3CCC(=O)C23C(=O)NC(CC(C)C)C3C1C (stereo not given)
inactive: Potency [1] | Potency [2] | Potency [3] | Potency [4] | Potency [5] | Potency [6] | Potency [7] | Potency [8] | Potency [9] | Potency [10] | Potency [11] | Potency [12]

C=C1C(OC2OC(CO)C(O)C(O)C2O)CC2C(C)(C)C(O)CCC2(C)C1CC/C(C)=C\COC(=O)CC(=O)O (stereo not given)
inactive: Potency [1] | Potency [2] | Potency [3] | Potency [4] | Potency [5] | Potency [6] | Potency [7] | Potency [8] | Potency [9] | Potency [10] | Potency [11] | Potency [12]

O=C(O)c1ccc(S(=O)(=O)N(Cc2ccc(OC(F)(F)F)cc2)c2ncc(C(F)(F)F)cc2Cl)cc1
inactive: Potency [1] | Potency [2] | Potency [3] | Potency [4] | Potency [5] | Potency [6] | Potency [7] | Potency [8] | Potency [9] | Potency [10] | Potency [11] | Potency [12]

C/C(=C\CO[C@@H]1O[C@H](CO[C@H]2OC[C@](O)(CO)[C@H]2O)[C@@H](O)[C@H](O)[C@H]1O)C(C)(C)O
inactive: Potency [1] | Potency [2] | Potency [3] | Potency [4] | Potency [5] | Potency [6] | Potency [7] | Potency [8] | Potency [9] | Potency [10] | Potency [11] | Potency [12]

C=C1/C(=C/C=C2\CCC[C@]3(C)[C@@H]([C@H](C)/C=C/[C@@H](C)C(C)C)CC[C@@H]23)C[C@@H](O)C[C@@H]1O
inactive: Potency [1] | Potency [2] | Potency [3] | Potency [4] | Potency [5] | Potency [6] | Potency [7] | Potency [8] | Potency [9] | Potency [10] | Potency [11] | Potency [12]

CO[C@@H]1[C@H](O)CCC2(CO2)[C@H]1[C@@]1(C)O[C@@H]1CC=C(C)C (stereo not given in full)
inactive: Potency [1] | Potency [2] | Potency [3] | Potency [4] | Potency [5] | Potency [6] | Potency [7] | Potency [8] | Potency [9] | Potency [10] | Potency [11] | Potency [12]

C/C=C/CCC1Cc2cc(O)c(CCCC)c(O)c2C(=O)O1 (stereo not given)
inactive: Potency [1] | Potency [2] | Potency [3] | Potency [4] | Potency [5] | Potency [6] | Potency [7] | Potency [8] | Potency [9] | Potency [10] | Potency [11] | Potency [12]
